This is an account of results in PubChem BioAssay (NCI).

About 79,000 compounds went through this panel and 15% of them were active in at least one assay; those are over-represented in the sample as a whole. The source made the active and inactive calls. No stated cut-off is given here; in the data, active means growth inhibition above about 70%; inactive means the rest.

A short description of this experiment: NCI Yeast Anticancer Drug Screen. Data for the rad50 strain (AID 155).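 Further: 0% = growth of vehicle-only cultures of the same strain.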 Particulars: S. cerevisiae rad50 strain growth inhibition; at 100.0 µM; stronger effect = higher value. Put shortly: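 Vehicle-treated cultures provide the reference for the growth inhibition reported for compound-exposed, repair-deficient yeast.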
For `CN(C)CC(CN(C)C)C(=O)/C=C/c1ccc(Cl)cc1Cl`, the growth inhibition was 97% (active).

On to `c1ccc2c(c1)ccn2CCc1c[nH]c2ccccc12`, for which the growth inhibition is 98% (active). Take `Cc1ccccc1NC(=O)c1c(C)oc2c1C(=O)c1ccccc1C2=O`: the growth inhibition is 86% (active).

As to `CC(C)OC(=O)NNc1c(Cl)cc(Cl)cc1Cl`, the growth inhibition was 13% (inactive). To `COc1ccc2nc3cccc([N+](=O)[O-])c3c(NCCNCCO)c2c1` belongs 95% (active); to `COc1ccc2c(c1)CCCC(Br)C2=O` (stereo unspecified), 98% (active); to `CCC(OC(C)=O)C1CC(C(C)C)CCC1C` (stereo unspecified), 53% (inactive). Consider `O=S(=O)(c1cccc(C(F)(F)F)c1)N1c2ccccc2-n2cccc2C1c1cccnc1` (stereo unspecified), for which the growth inhibition is 87% (active). Turning to `c1ccc(-c2cc(C3CO3)c3ccccc3n2)cc1` (stereo unspecified), the growth inhibition was 98% (active).

As to `COc1ccc(/C=C2\SC(=S)N(/C=C3\C(=O)N(c4ccccc4)N=C3C)C2=O)cc1OC`, the growth inhibition is 71% (active). To `CC1=CC(=C(c2ccc(N)c(C)c2)c2ccc(N)c(C)c2)C=CC1=N` belongs 96% (active). The figure for `CC1C(c2ccccc2)SC(=N)N1C` (stereo unspecified) is -4% (inactive); for `CC(/C=C/c1ccc([N+](=O)[O-])o1)=N/N1CC(CN2CCOCC2)OC1=O` (stereo unspecified) it is 97% (active); for `C=CC(C)(C)N1C(=O)C(C(C)=O)=C(O)C1Cc1c[nH]c2ccccc12` (stereo unspecified) it is 78% (active). For the molecule `O=C1c2cccc3cccc(c23)C(=O)N1CCNCCN1C(=O)c2cccc3cccc(c23)C1=O`, the growth inhibition is 53% (inactive). With `Cc1ccc([N+](=O)[O-])c2c(NCCC[N+](C)(C)[O-])c3ccccc3nc12`, the growth inhibition is 81% (active). To `COC(=O)C(Cc1c[nH]c2ccccc12)N1CN(C)c2ccccc2C1=O` (stereo unspecified) belongs 99% (active); to `O=C(/N=N/C(=O)Oc1ccccc1)Oc1ccccc1`, 45% (inactive); to `COc1cc([C@@H]2c3cc4c(cc3[C@@H](NC(=O)NO)[C@H]3COC(=O)[C@H]23)OCO4)cc(OC)c1O`, 86% (active). The figure for `CC1(C)CC(=O)C(/C=N/c2nc(-c3ccc(Br)cc3)cs2)=C(O)C1` is 97% (active); for `CCOC(=O)/C(=C/c1cccc(Cl)c1)N(CC)CC` it is 95% (active). To `CC(C)OC(=O)NNc1cccc(Cl)c1` belongs 97% (active). Regarding `CCC(=O)C1=C(O)c2cc(OC)ccc2CC1C(=O)OC` (stereo unspecified), the growth inhibition is 28% (inactive).

In the case of `O=S(=O)(NC1CCCC(c2ccccc2)C1)c1ccccc1` (stereo unspecified), the growth inhibition was 93% (active).

Take `COc1ccc2nc3cccc([N+](=O)[O-])c3c(NCCCCCC(=O)O)c2c1`: the growth inhibition was 97% (active). For the molecule `CCO/C=C1\SC(=S)N(c2ccc(OCC)cc2)C1=O`, the growth inhibition is 72% (active). Turning to `COc1cc(OC)c(CSCC(NC(=O)OCC2c3ccccc3-c3ccccc32)C(=O)O)c(OC)c1` (stereo unspecified), the growth inhibition was 98% (active). Consider `COC(=O)c1ccccc1N=NNc1cccc(SC)c1`, for which the growth inhibition was 87% (active). Take `CC1=NN(C(=O)c2ccccc2O)C(=O)/C1=C/c1ccco1`: the growth inhibition was 95% (active). As for `COc1ccccc1NC(=O)c1ccc(Cl)cc1`, the growth inhibition is 8% (inactive). The figure for `CC(C)=CCC/C(C)=C/CN1C(=O)C=CC1=O` is 99% (active).

Regarding `O=C1CSC(c2ccccc2)N1c1ccc(-c2ccc(-n3c(-c4ccccc4)nc4ccccc4c3=O)cc2)cc1` (stereo unspecified), the growth inhibition was 43% (inactive).

In the case of `N#CC1OB(O)c2ccccc21` (stereo unspecified), the growth inhibition was 11% (inactive). To `O=C(NCCNCCNC(=O)c1cc(-c2ccccc2)nc2ccccc12)c1cc(-c2ccccc2)nc2ccccc12` belongs 1% (inactive); to `Brc1ccc(B2Nc3ccccc3N2)cc1`, 54% (inactive). To `CCOP(=O)(OCC)/C(C#N)=C/c1cccc(Oc2ccccc2)c1` belongs 96% (active).
